Source: PubChem BioAssay (EPA / NIEHS)
Active and inactive are the calls of the source. How the source made its calls: active means hit-call score of the fitted dose curve at least 0.9, where 1 is the maximum; inconclusive means response in the unintended direction; inactive means score below 0.9.

What follows are compounds tested against Estrogen receptor beta (Homo sapiens) (UniProt Q92731) (assay: OT_ER_ERbERb_1440: Odyssey Thera (OT) 24-hour HEK293T Protein-Complementation Assay for Estrogen Receptor-beta/-beta Homodimer (AID 2283380);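 further: fluorescence gain from ER beta LBD homodimer complementation read by laser scanning cytometry; scored as signal increase over DMSO baseline for both agonists and antagonists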).
In short: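 Fluorescence increase, nuclear for agonists or whole-cell for antagonists, relative to DMSO vehicle, quantified by laser scanning cytometer after fixation and Draq5 staining. Readout from 24 h treatment of HEK293T cells carrying complementation-paired ER beta LBD (aa 310-547).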

Estrogen receptor beta (Homo sapiens), sequence (Q92731 whole entry, looked up, the tested form may be a part): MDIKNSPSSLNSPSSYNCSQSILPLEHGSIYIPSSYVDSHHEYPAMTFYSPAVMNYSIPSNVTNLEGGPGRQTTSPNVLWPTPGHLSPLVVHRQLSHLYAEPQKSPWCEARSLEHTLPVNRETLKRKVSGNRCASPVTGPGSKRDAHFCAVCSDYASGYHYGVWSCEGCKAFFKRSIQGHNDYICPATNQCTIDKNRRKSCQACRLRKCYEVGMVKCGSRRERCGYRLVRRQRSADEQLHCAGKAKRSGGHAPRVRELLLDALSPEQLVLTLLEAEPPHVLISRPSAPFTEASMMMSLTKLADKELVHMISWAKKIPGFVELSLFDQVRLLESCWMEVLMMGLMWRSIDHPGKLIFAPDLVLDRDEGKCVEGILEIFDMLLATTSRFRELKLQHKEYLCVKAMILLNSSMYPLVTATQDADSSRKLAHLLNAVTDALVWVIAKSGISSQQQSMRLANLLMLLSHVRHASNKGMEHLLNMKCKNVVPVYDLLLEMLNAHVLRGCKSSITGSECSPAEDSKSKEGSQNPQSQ

Compound | outcome
COc1ccc(N=Nc2cc(C)c(N=Nc3ccc(S(=O)(=O)O)cc3)cc2OC)cc1 | inactive
CCc1cc(Cc2cc(CC)cc(C(C)(C)C)c2O)c(O)c(C(C)(C)C)c1 | inactive
C1=CC2C3C=CC(C3)C2C1 (stereo not given) | inactive
CCC(=O)O[C@@H]1C[C@H]2CC[C@]1(C)C2(C)C | inactive
CCCCCCCCCCCC(=O)OCC(O)CO (stereo not given) | inactive
C=C1CC[C@H](O)C/C1=C/C=C1\CCC[C@]2(C)[C@@H]([C@H](C)/C=C/[C@H](C)C(C)C)CC[C@@H]12 | inactive
Cc1ccc(S(=O)(=O)Oc2ccc(N=Nc3ccc(-c4ccc(N=Nc5c(O)ccc6cc(S(=O)(=O)O)cc(S(=O)(=O)O)c56)c(C)c4)cc3C)cc2)cc1 | inactive
CCOC(=O)c1ccc(N)cc1 | inactive
Nc1ccccc1[N+](=O)[O-] | inactive
CC(C=O)Cc1ccc(C(C)(C)C)cc1 (stereo not given) | inactive
CC(=O)O[C@H]1C[C@@H]2CC[C@@]1(C)C2(C)C | inactive
C[C@H]1O[C@@H](O[C@H]2[C@@H](O)C[C@H](O[C@H]3[C@@H](O)C[C@H](O[C@H]4CC[C@@]5(C)[C@H](CC[C@@H]6[C@@H]5C[C@@H](O)[C@]5(C)[C@@H](C7=CC(=O)OC7)CC[C@]65O)C4)O[C@@H]3C)O[C@@H]2C)C[C@H](O)[C@@H]1O | inactive
CCCC(=O)OC(C)(C)Cc1ccccc1 | inactive
CCCCCCCCc1ccc(S(=O)(=O)O)cc1 | inactive
C=C[Si]1(C)O[Si](C)(C=C)O[Si](C)(C=C)O[Si](C)(C=C)O1 (stereo not given) | inactive
